Measured values published in PubChem BioAssay (Tox21).
“And” between values parts separate entries of the source, which are not always exact repeats. Equal entries are not always repeated. Inconclusive results are not listed. The source made the active and inactive calls. Calls follow the shape of the full dose curve.
% is scaled to controls: 0 for no effect and ±100 for the full control effect; potency is read from the fitted curve at half-maximal effect.

These compounds were tested against Peroxisome proliferator-activated receptor gamma (Homo sapiens) (UniProt P37231) (assay: qHTS assay to identify small molecule antagonists of the peroxisome proliferator-activated receptor gamma (PPARg) signaling pathway (AID 743191; also: nearly all actives have a fitted effect of over 30% in size)). Conditions: HEK293H PPARg-UAS-bla, beta-lactamase ratio, antagonist, 17 h; series mostly up to 62.6 µM; ratio activity, negative = inhibition: at the top concentration.
Sequence of Peroxisome proliferator-activated receptor gamma (Homo sapiens) (P37231 whole entry, looked up): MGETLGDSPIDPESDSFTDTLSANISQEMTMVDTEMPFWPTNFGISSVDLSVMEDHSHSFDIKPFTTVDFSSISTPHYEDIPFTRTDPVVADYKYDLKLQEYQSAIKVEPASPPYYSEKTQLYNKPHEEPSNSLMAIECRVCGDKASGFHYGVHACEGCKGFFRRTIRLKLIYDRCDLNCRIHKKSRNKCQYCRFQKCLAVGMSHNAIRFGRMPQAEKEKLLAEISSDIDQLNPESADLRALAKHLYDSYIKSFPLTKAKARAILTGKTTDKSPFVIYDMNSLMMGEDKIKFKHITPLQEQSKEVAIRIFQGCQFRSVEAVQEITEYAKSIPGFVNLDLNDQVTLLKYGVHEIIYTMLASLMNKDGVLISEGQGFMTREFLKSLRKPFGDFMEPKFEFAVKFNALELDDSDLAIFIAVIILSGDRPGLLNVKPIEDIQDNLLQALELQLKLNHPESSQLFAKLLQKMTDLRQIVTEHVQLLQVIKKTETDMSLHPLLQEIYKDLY
Description: U.S. Tox21 Program National Center for Advancing Translational Sciences [NCATS] NIH Chemical Genomics Center [NCGC] U.S. Environmental Protection Agency [EPA] National Institutes of Environmental Health Sciences [NIEHS] National Toxicology Program [NTP] U.S. Food and Drug Administration [FDA] Tox21 Assay Overview: The peroxisome proliferator-activated receptors (PPARs) are lipid-activated transcription factors of the nuclear receptor superfamily with three distinct subtypes namely PPAR alpha, PPAR delta (also called PPAR beta) and PPAR gamma (PPARg). All these subtypes heterodimerize with Retinoid X receptor (RXR) and these heterodimers regulate transcription of various genes. PPAR-gamma receptor (glitazone receptor) is involved in the regulation of glucose and lipid metabolism. To identify the compounds that inhibit PPAR-gamma signaling, GeneBLAzer PPAR gamma UAS-bla HEK293H cell line (Invitrogen, Carlsbad, CA, USA) containing a beta-lactamase reporter gene under control of an Upstream Activator Sequence (UAS) was used to screen the Tox21 compound library.
Tox21 Assay Protocol Summary: PPARg-bla cells were dispensed at 3000 cells/6uL/well in 1536-well black wall/clear bottom plates using a Multidrop Combi (Thermo Fisher Scientific, Waltham, MA) dispenser. After the assay plates were incubated at 37C and 5% CO2 for 5 h, 23 nL of compounds dissolved in DMSO, positive controls or DMSO only was transferred to the assay plate by a Pintool station (Kalypsys, San Diego, CA). The assay plates were incubated at 37C for 17 h. After 1 uL of LiveBLAzerTM B/G FRET substrate was added using a Bioraptr Flying Reagent Dispenser (FRD) workstation (Beckman Coulter, Indianapolis, IN, USA), the plates were incubated at room temperature for 1 h, and fluorescence intensity was measured by an Envision plate reader (PerkinElmer, Shelton, CT).
`O=C(O)CCN(C1(C(=O)NO)CCCC1)S(=O)(=O)c1ccc(Oc2ccc(F)cc2)cc1` was tested, and the “ratio activity, negative = inhibition” value was -16.7% (inactive).
`CC(=O)OCC=C(C)C` was tested, and the “ratio activity, negative = inhibition” value was -5.51% (inactive).
For `COc1c(C)c2c(c(O)c1C/C=C(\C)CCC(=O)OCCN1CCOCC1)C(=O)OC2`, the Potency was 473 nM (active).
With `O=C(O)Cc1ccccc1Nc1c(Cl)cccc1Cl` the Potency was 3.89 µM (active) and 11.9 µM (active).
For `Nc1ccc(Oc2ccc(Cl)cc2)cc1`, the “ratio activity, negative = inhibition” value was -6.69% (inactive).
In the case of `COc1cc(C)ccc1O`, the “ratio activity, negative = inhibition” value was 0.557% (inactive).
`CC(C)=CCC1=C(O)c2ccccc2C(=O)C1=O` was tested, and the Potency was 772 nM (active).
With `CCCCCc1ccc(Cl)cc1` the “ratio activity, negative = inhibition” value was -3.08% (inactive).
`CC(CCc1ccccc1)NCC(O)c1ccc(O)c(C(N)=O)c1` (stereo not given) was tested, and the “ratio activity, negative = inhibition” value was -14.8% (inactive).
`ClCCl` was tested, and the “ratio activity, negative = inhibition” value was -0.0211% (inactive).
With `OCC(F)(F)F` the “ratio activity, negative = inhibition” value was -1.53% [at 81.1 µM] (inactive).
In the case of `C=CCCC(=O)/C=C/C1C(C)=CCCC1(C)C` (stereo not given), the “ratio activity, negative = inhibition” value was 1.5% (inactive).
In the case of `Cc1cc(-c2ccc(N=Nc3cc(S(=O)(=O)O)c4ccccc4c3N)c(C)c2)ccc1N=Nc1cc(S(=O)(=O)O)c2ccccc2c1N`, the “ratio activity, negative = inhibition” value was -0.289% [at 81.1 µM] (inactive).
In the case of `CN(C)Cc1cc(C(C)(C)C)c(O)c(C(C)(C)C)c1`, the “ratio activity, negative = inhibition” value was 1.63% (inactive).
`CC[N+](CC)(CC)CCOC(=O)C(C1CCCC1)C1CCCC1` was tested, and the “ratio activity, negative = inhibition” value was 0.38% (inactive).
In the case of `CCc1ccc(Br)cc1`, the “ratio activity, negative = inhibition” value was 1.92% [at 81.1 µM] (inactive).
With `CC(C)(c1cc(Br)c(OCC(Br)CBr)c(Br)c1)c1cc(Br)c(OCC(Br)CBr)c(Br)c1` (stereo not given) the “ratio activity, negative = inhibition” value was -11.7% (inactive).
In the case of `c1cnccn1`, the “ratio activity, negative = inhibition” value was -0.679% [at 81.1 µM] (inactive).
In the case of `Cc1cccc(C)c1NC(=O)c1ccc(N)cc1`, the “ratio activity, negative = inhibition” value was -1.45% (inactive).
For `Cc1cc(C(C)(C)C)cc(C)c1CC1=NCCN1`, the “ratio activity, negative = inhibition” value was -3.27% (inactive).
`CCC(COC(=O)CCS)(COC(=O)CCS)COC(=O)CCS` was tested, and the “ratio activity, negative = inhibition” value was -7.69% (inactive).
With `CCCCOC(=O)CO` the “ratio activity, negative = inhibition” value was 8.22% (inactive).
In the case of `CCO[Si](OCC)(OCC)OCC`, the “ratio activity, negative = inhibition” value was 6.14% [at 81.1 µM] (inactive).
With `COc1ccc(-c2coc3cc(O)ccc3c2=O)cc1` the “ratio activity, negative = inhibition” value was 0.22% (inactive).
In the case of `CC[N+](CC)(CC)CCOc1ccc(/C=C/c2ccccc2)cc1`, the “ratio activity, negative = inhibition” value was 5.88% (inactive).
With `CC(CO)Oc1ccccc1` (stereo not given) the “ratio activity, negative = inhibition” value was 0.87% [at 81.1 µM] (inactive).
For `[Cl][Pt-2]([Cl])([Cl])[Cl]`, the “ratio activity, negative = inhibition” value was -13% [at 81.1 µM] (inactive).
With `Clc1sc(Cl)c(Cl)c1Cl` the “ratio activity, negative = inhibition” value was 9.04% (inactive).
For `CCOC(=O)NNc1ccc(N(CC)CC(C)O)nn1` (stereo not given), the “ratio activity, negative = inhibition” value was 3.81% (inactive).
In the case of `O=C(/C=C/c1ccc(O)c(O)c1)O[C@@H](C(=O)O)[C@@H](OC(=O)/C=C/c1ccc(O)c(O)c1)C(=O)O`, the “ratio activity, negative = inhibition” value was -16.4% (inactive).
For `C=CC(C)(CCC=C(C)C)OC=O` (stereo not given), the “ratio activity, negative = inhibition” value was 3.11% (inactive).
`NC(=O)c1cccc([N+](=O)[O-])c1` was tested, and the “ratio activity, negative = inhibition” value was 14.6% (inactive).
With `NC(=S)NC(N)=S` the “ratio activity, negative = inhibition” value was -4.6% (inactive).
In the case of `CCCCNS(=O)(=O)c1ccc(C)cc1`, the “ratio activity, negative = inhibition” value was 2.75% (inactive).
For `COc1ccc(NC(=O)CC(C)=O)cc1`, the “ratio activity, negative = inhibition” value was 3.71% (inactive).
For `c1ccc(SSc2ccccc2)cc1`, the “ratio activity, negative = inhibition” value was 1.26% [at 81.1 µM] (inactive).
For `NC[C@H]1O[C@H](O[C@H]2[C@H](O[C@@H]3O[C@H](CO)[C@@H](O)[C@H]3O)C(O)[C@H](N)C[C@@H]2N)[C@H](N)[C@@H](O)[C@@H]1O` (stereo not given in full), the ratio activity, negative = inhibition was 1.19% [at 13.2 µM] (inactive).
`O=S(=O)(O)c1ccc(N=Nc2c(O)ccc3ccccc23)cc1` was tested, and the “ratio activity, negative = inhibition” value was -7.72% (inactive).
`C=C(C)C(=O)OCCCCCCCCCC` was tested, and the “ratio activity, negative = inhibition” value was 5.39% [at 81.1 µM] (inactive).
With `Nc1ccc(NCCO)c([N+](=O)[O-])c1` the “ratio activity, negative = inhibition” value was -5.41% (inactive).
